HCV inh: qHTS Assay for Inhibitors of Hepatitis C Virus (HCV) | Potency, µM (top dose mostly 41.8 µM), for inactives: at the highest dose activity change, negative = inhibition, usual class: inhibitors | Huh7.5.1 HCVcc-Cre infection, luciferase reporter, 44 h | AID 651820, 2012 | 3.4% of 340,000 active; active = well fitted inhibition curve with a large enough effect; inconclusive = small, poorly fitted or top-dose-only effect, or another doubt; inactive = no such curve, though single readings can be large or run the other way; note: potency is the fitted concentration of half-maximal effect
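Compounds are dispensed onto cells plated 4 h earlier at 1,000 per well, with HCVcc-Cre virus (about 0.5 moi) added next. Following 44 h of culture, luminescent signal is measured for 15 sec after 15 min with substrate at room temperature.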
MARV entry inh: qHTS for inhibitors of binding or entry into cells for Marburg Virus | Marburg virus pseudotyped entry inhibition, cell reporter | Potency, µM (highest dose often 37.8 µM), for inactives: at the top dose activity change, negative = inhibition, hits mostly inhibitors | 1.8% of 300,000 active; calls by dose curve; tested in HEK293 cells; note: potency is the fitted concentration of half-maximal effect
Lassa entry inh: qHTS for Inhibitors of binding or entry into cells for Lassa Virus | 1.2% of 300,000 active | AID 540256, 2011 | Potency, µM (highest dose often 37.9 µM), without a hit: at the top dose activity change, negative = inhibition, usual class: inhibitors | Lassa virus pseudotype entry inhibition, cell reporter; calls by dose curve; tested in HEK293 cells; note: potency is the fitted concentration of half-maximal effect; nearly all actives have a fitted effect of over 50% in size
HCMV inh: qHTS Assay for inhibitors of the human cytomegalovirus (HCMV); HFF cells, HCMV-luciferase reporter, 72 h; stronger effect = lower value; activity change, negative = inhibition, % at 57.5 µM; 4.5% of 410,000 active; in the data active = activity change below about -60%; inconclusive = no clear call, values can overlap the other calls; inactive = above about -39%
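Two compound doses tested in HFFs infected with HCMV-luciferase, MOI 1 PFU/cell, 72 h at 37C. Lysate luminescence read with OneGlo; data normalized against buffer-only and 10uM Salinomycin inhibitor controls.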
FMDV antiviral: High Throughput Screening for Foot and Mouth Disease Virus Antivirals; Potency, µM (top dose mostly 57.9 µM), for inactives: at the top dose activity change, negative = inhibition, hits mostly inhibitors; 1.2% of 410,000 active; AID 1159524, 2015; FMDV antiviral cell-based qHTS; calls by dose curve; tested in HEK293T cells; note: read-out not given here; potency is the fitted concentration of half-maximal effect; nearly all actives have a fitted effect of over 45% in size
* = called active by the depositor; ? = inconclusive; nt = not tested or not shown; ! = not active in a repeat; [ ] = dose if it differs, or a comment. Only some compounds are listed: those with a hit (about 7.9% of all), similar ones and a draw of the others. % is set by controls: 0 for no effect and ±100 for the full control effect.

SMILES	HCV inh	MARV entry inh	Lassa entry inh	HCMV inh	FMDV antiviral
CCn1c(N2CCC(Cc3ccccc3)CC2)nc2c1c(=O)[nH]c(=O)n2C	-23%	?	?	44	28µM*
Cc1cc(NC(=O)c2ccc3c(c2)OCCO3)ccc1NC(=O)c1ccco1	?	?	?	-5	2%
COc1ccc(-c2csc(NC(CO)c3nc4ccccc4n3CCCO)n2)cc1 (stereo not given)	?	nt	nt	3	0%
S=C(NNc1ccc2ccccc2c1)NC1CCCCC1	-13%	?	19%	-60*	41%
O=C(Nc1ccc2c(c1)N(S(=O)(=O)c1cccs1)CCC2)c1c(F)cccc1Cl	14µM*	?	?	-27	3%
CCCc1c(C(=O)NNc2cc(C(F)(F)F)ccc2Cl)cnn1-c1ccccc1	?	?	-9%	-66*	-12%
Cc1ccc(C)n1C1C(=O)N(C)c2ccc(Cl)cc21 (stereo not given)	nt	nt	nt	19	nt
O=C(O)c1ccccc1C(=O)N1CC=C(c2ccccc2)CC1	?	11%	0%	-30	-22%
N#Cc1ccc(C(=O)Nc2cc(-c3ccccc3)nn2-c2ccccc2)cc1	10µM*	nt	nt	-8	-22%
N#Cc1c(NC(=O)c2cc3nc(-c4ccc(Br)cc4)cc(C(F)(F)F)n3n2)sc2c1CCCC2	nt	nt	0%[46.1 µM]	?	-1%
O=C(Cc1c[nH]c2ccccc12)N/N=C/c1ccc(F)cc1	9%	0%	?	22	-3%
COc1ccc(CC(=O)N(Cc2ccccc2)c2cccc(C)c2)cc1OC	nt	-18%	-29%	?	?
O=C(Nc1ccccc1C(=O)Nc1ccc2c(c1)OCO2)c1ccco1	13µM*	?	?	2	-7%
O=C(NCCOc1ccccc1F)C1CC(=O)N(Cc2ccccc2)C1 (stereo not given)	-3%	?	9%	14	22%
Cc1cnc(-n2ncc(C(=O)NCc3ccncc3)c2C(C)C)nc1-c1ccc(F)cc1	nt	nt	nt	nt	-21%
Cc1ccc(C(c2ccc(C)c(C)c2)C(O)C2OC(=O)C(O)C2O)cc1C (stereo not given)	23%	-1%	24%	1	-7%
Cc1cccc(OCC(=O)NC(C)C(=O)N/N=C/c2c(OCc3ccccc3)ccc3ccccc23)c1 (stereo not given)	7.9µM*	?	3%	-74*	9%
NC(=O)c1nsc(C(=O)N(Cc2ccco2)C(C(=O)NCc2ccc(F)cc2)c2ccc(O)cc2)c1N (stereo not given)	-25%	2%[46.1 µM]	nt	-29	-1%
CCCCN1C(=O)C(O)(CC(=O)c2ccco2)c2cc(Br)ccc21 (stereo not given)	21%	?	?	-75*	-7%
Cc1cccnc1Oc1ncccc1N	14%	nt	nt	12	-2%
COc1ccc(N2CCN(c3ncnc4c3cnn4C)CC2)cc1	nt	nt	-11%[46.1 µM]	-61*	?
CNCCc1cnc[nH]1	nt	nt	nt	nt	7%
C[C@@H]1CN([C@@H](C)CO)C(=O)c2cc(C3=CCCCC3)cnc2O[C@H]1CN(C)C(=O)Nc1cccc(F)c1	nt	nt	nt	13	-3%
COc1ccc(CN2CCC(C(=O)c3ccc(Cl)cc3)CC2)cc1	11µM*	nt	nt	-37	-17%
COc1ccc(NS(=O)(=O)c2cccc(C(=O)NCc3ccccc3CN3CCCC3)c2)cc1	11µM*	nt	nt	0	-4%
SMILES	HCV inh	MARV entry inh	Lassa entry inh	HCMV inh	FMDV antiviral
S=C(Nc1ccc(Cl)c(Cl)c1)NC1CCCCC1	?	?	-19%	-99*	19%
COc1ccc(CN2CCCC(C(=O)c3ccc(Cl)cc3)C2)cc1Cn1cccn1 (stereo not given)	10µM*	2.8µM*	10µM*	-9	-14%
NS(=O)(=O)c1ccc(N2N=C(c3ccccc3)CC2c2ccccc2Br)cc1 (stereo not given)	-40%	nt	nt	-12	-27%
CC(=O)Nc1ccn(-c2ccccc2)n1	-5%	?	9%	25	53%
Cc1cc(NC(=O)c2cccc(S(=O)(=O)N3CCCC3)c2)no1	11%	-1%	-11%[14.3 µM]	4	12%
Oc1ccc(/C=C/c2nc(-c3ccccc3O)n(-c3ccccc3)n2)cc1	?	?	12µM*	-8	-1%
Cc1ccc(C(C(=O)NCc2ccc(F)cc2)N(Cc2ccco2)C(=O)c2snc(C(N)=O)c2N)o1 (stereo not given)	?	?	?	-81*	18%
